# bovine MsrA act: bovine MsrA enzyme activators, primary screen, biochemical, absorbance, HTS; purified bovine MsrA, absorbance read-out; activation, % at 10.6 µM; Methionine sulfoxide reductase A (Bos taurus); actives 0.3% (n = 360,000); in the data active = activation above about 7.5%;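 note: 0% = vehicle and 100% = reference activator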
# PLC-gamma1 inh: PLC-gamma1 enzyme inhibitors, primary screen, biochemical, fluorescence, purified enzyme | 1-phosphatidylinositol 4,5-bisphosphate phosphodiesterase gamma-1 (Homo sapiens), P19174 | fluorogenic substrate | inhibition, % at 12.2 µM | actives 0.84% (n = 370,000) | AID 720700, 2013; in the data active = inhibition above about 9.5%
# MsrA inhibitor: bovine MsrA enzyme inhibitors, primary screen, biochemical, absorbance, HTS; Methionine sulfoxide reductase A (Bos taurus); purified bovine MsrA, absorbance read-out; inhibition, % at 15.5 µM; actives 0.75% (n = 360,000); AID 651718, 2012; in the data active = inhibition above about 4.5%;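 note: 0% = vehicle wells with enzyme and 100% = reference inhibitor wells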
# PLCb3 inh: human PLC-beta3 inhibitors, primary screen, biochemical, fluorescence; Purified PLC-beta3, fluorogenic substrate; inhibition, % at 12.2 µM; actives 0.18% (n = 370,000); AID 720704, 2013; in the data active = inhibition above about 11%;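 note: 0% = median of compound wells on plate and 100% = full blocker control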
# MsrA act confirm: bovine MsrA activators, retest, confirmation, biochemical, absorbance, HTS; shares compounds with bovine MsrA act; purified bovine MsrA, absorbance read-out; activation, % at 10.6 µM; actives 12% (n = 1,000); in the data active = activation above about 4%;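 note: enzyme coupled to thioredoxin and thioredoxin reductase with NADPH; 0% = vehicle wells and 100% = reference activator wells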
# The depositor's hits bear a star; i = inactive; nt = no result shown. A selection: hits, their analogues and other compounds. The true share with any hit is near 1.9%.
SMILES,bovine MsrA act,PLC-gamma1 inh,MsrA inhibitor,PLCb3 inh,MsrA act confirm
CN(Cc1ccccc1)C(=O)c1csc([C@@H]2O[C@H](CO)[C@H](O)[C@H](O)[C@H]2O)n1,14*,-2,0,3,-1
CS(=O)(=O)N(CC(=O)N1CCOCC1)c1cccc(F)c1,9.2*,-1,0,-2,-1
COc1ccc(-c2csc(NC(=O)C3=COCCO3)n2)cc1OC,11*,-1,0,-11,-2
Cc1c(NC(=O)c2ccc(C(C)(C)C)cc2)cccc1[N+](=O)[O-],11*,3,2,4,-1
O=C(NCCCN1CCOCC1)c1cccnc1,-13,-2,1,0,nt
CC(=O)Nc1cccc(OCCCNC(=O)c2ccc(F)cc2)c1,9.0*,2,1,-11,0
O=C1c2ccccc2C(=O)N1c1nccs1,-7,2,0,-4,nt
Cc1ccc(S(=O)(=O)NC(c2ccccc2)C(C)C(=O)n2nc(C)cc2C)cc1 (stereo unspecified),8.1*,2,0,2,1
Cc1cccc(C)c1OCC(=O)NNC(=O)CNC(=O)c1ccc(OC(F)F)cc1,8.1*,-2,-1,-5,-1
CCCCc1c(-c2ccccc2OC)ncn1Cc1c(F)cccc1F,nt,-6,0,-6,nt
Cc1ccc(N2CSC3=C(C#N)C(c4cccs4)CC(=O)N3C2)cc1 (stereo unspecified),-6,-15,1,-16,nt
CC1=C(C(=O)N(C)C)CC(CC(=O)NCCCN(C)C)C(=O)N1CCCN1CCCC1=O (stereo unspecified),0,3,-1,6,nt
CC(C)[C@H](NS(=O)(=O)c1ccc(F)cc1F)C(=O)N1CCC[C@H]1C(=O)NCc1ccccc1,nt,1,0,5,nt
CCOC(=O)C1=CC[C@@H](c2cccc(C)c2)N(S(=O)(=O)c2ccc(C)cc2)[C@H]1C(=O)OCC,9.9*,2,0,5,1
O=C(COC(=O)CNC(=O)c1ccccc1)NCCNC(=O)COC(=O)CNC(=O)c1ccccc1,-2,4,0,2,nt
COc1ccc(CSCC(=O)Nc2ccc(S(=O)(=O)N3CCCCCC3)cc2)cc1,8.8*,3,0,4,-1
Cc1ccccc1OCCSc1nnc(-c2ccncc2)n1C,5,2,1,2,nt
C/C(=N\NC(=O)c1ccncc1)c1ccc(N(C)C)cc1,-5,1,4.7*,1,nt
c1ccc(CN=C2NN=C(c3ccccc3)CS2)cc1,-4,-3,0,-13,nt
CCOC(=O)CN1CCCc2nc(C)c(C)cc21,nt,-268,0,-349,nt
O=C(O)CCC(=O)c1ccc(C2CCCCCC2)cc1,13*,-2,1,-5,1
CCOC(=O)c1[nH]c2ccc(F)cc2c1NC(=O)CN1CCN(C/C=C/c2ccccc2)CC1,10*,-47,0,-60,-1
O=C(NNC(=O)C1CCN(S(=O)(=O)c2ccc(Cl)cc2)CC1)c1ccc(Cl)cc1,-4,2,0,0,nt
CCn1c2c(c(C)cc1=O)C(=O)CC(C)(C)C2,3,0,1,-1,nt
CCOC(=O)C(Oc1ccc2c(-c3ccc(OC)cc3)cc(=O)oc2c1C)c1ccccc1 (stereo unspecified),-1,-5,0,-6,nt
SMILES,bovine MsrA act,PLC-gamma1 inh,MsrA inhibitor,PLCb3 inh,MsrA act confirm
Cc1ccc(-c2noc(COc3ccccc3C)n2)cc1,8.1*,-3,1,-6,-3
COc1ccccc1Nc1n[nH]c(=S)s1,8.9*,-1,2,-4,1
COC(=O)[C@]12C[C@H](CC(=O)N3CCC(c4ccccc4)CC3)C(=O)N(CCC3=CCCCC3)C1=C[C@H](COCc1ccccc1)O[C@@H]2C,nt,-1,0,6,nt
O=c1c2ccccc2sn1-c1ccc(S(=O)(=O)N2CCCC2)cc1,6,3,-2,2,nt
COCCNC(=O)C1(C)CCCN(C(=O)c2cc(C)on2)C1 (stereo unspecified),-1,2,-1,10,nt
COc1ccc(S(=O)(=O)N2CCN(C(=S)NC3CCCCC3)CC2)cc1,8.0*,1,0,4,-3
COc1ccc(OC)c(/C=N/N(CCC#N)C2=NS(=O)(=O)c3ccccc32)c1,7.9*,0,0,-2,5.3*
O=C(N[C@H](C(=O)N1CCC[C@H]1C(=O)NC1CCCC1)C1CCCCC1)c1ccccc1,nt,1,0,3,nt
COc1ccc(C(=O)/C(=C/c2cccs2)c2nc3ccccc3o2)cc1,-1,-1,3,-3,nt
COC(=O)[C@]12C[C@H](CC(=O)N3CCCC3)C(=O)N(Cc3ccco3)C1=C[C@H](COCc1ccccc1)O[C@@H]2C,nt,1,nt,0,nt
COCCN=C1Sc2ccccc2[C@@H]2C[C@H]3[C@H](CON3C)CN12,nt,0,1,4,nt
O=C(CNc1cccc(S(=O)(=O)N2CCCCCC2)c1)Nc1cccc([N+](=O)[O-])c1,-13,0,3,-3,nt
CCc1ccc(N2CC(C(=O)OCC(=O)NNC(=O)c3ccccc3)CC2=O)cc1 (stereo unspecified),-1,-3,0,-7,nt
Cc1ccc(Cc2c(-c3cccc(Br)c3)nc3c4ccccc4ccn23)cc1,nt,-13,0,-36,nt
COc1ccc(CN(C)C(=O)c2ccccc2Sc2ccccc2C#N)c(OC)c1,-1,3,0,-3,nt
Cn1c(SCCOc2ccccc2Cl)nnc1-c1ccncc1,8.5*,-1,-2,3,0
O=C(C(=NNc1ccccc1)C(=S)Nc1ccccc1)c1ccccc1,-4,nt,nt,nt,nt
CCOc1ccc(C(=O)c2ccc([N+](=O)[O-])cc2Cl)cc1,-14,8,1,1,nt
COc1ccccc1OC(=O)c1ccc2nsnc2c1,16*,-2,1,2,3
Cc1ccccc1-n1sc2cc(F)ccc2c1=O,15*,-2,1,0,9.7*
COc1ccc(NC(=O)CSCC(=O)N(C)Cc2ccc(Cl)c(Cl)c2)cc1,11*,2,0,-5,-1
CC(C)n1c(=S)[nH]c2scc(-c3cccs3)c2c1=O,8.0*,-3,1,-13,-1
CCOC(=O)/C(=C\Nc1cccc(OCc2ccccc2)c1)NC(=O)c1ccccc1,nt,2,0,4,nt
COc1ccc(C(=O)Nc2ccc(C)cc2C(=O)c2ccccc2)cc1,-3,5,-1,2,nt
Cc1ccc(C(=O)ON=C2CCN(S(=O)(=O)c3ccccc3)CC2)cc1,7.7*,2,1,5,1
Cc1cccc(NC(=O)CSc2nnc(-c3ccco3)c(-c3ccco3)n2)c1C,-13,nt,nt,nt,nt
